# VACV mCherry inh – inhibitors of vaccinia virus infection (mCherry reporter signal) | AID 720579 | Vaccinia virus mCherry reporter infection, fluorescence | Potency, µM (top dose mostly 36.5 µM), without a hit: top-dose activity change, negative = inhibition, actives largely listed as inhibitors | 310,000 compounds, 0.63% hits; calls by dose curve; tested in A549 cells; further: potency means the concentration at half of the fitted maximal effect; nearly all actives have a fitted effect of over 35% in size
# HCMV inh – blocks human cytomegalovirus replication | HFF cells, HCMV-luciferase reporter, 72 h; active compounds read low | activity change, negative = inhibition, % at 57.5 µM | 410,000 compounds, 4.5% hits | AID 1259415; in the data active means activity change below about -60%; inconclusive means no clear call, values can overlap the other calls; inactive means above about -39%
#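 Compounds were evaluated in HFFs infected with an HCMV luciferase reporter virus (MOI 1 PFU/cell). Luciferase in lysates collected 72 h post infection served as the replication measure.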
# Vaccinia Venus – inhibitors of vaccinia virus (Venus reporter). Vaccinia virus Venus reporter expression, fluorescence. Potency, µM (highest dose often 36.5 µM), inactives show at the top dose activity change, negative = inhibition, hits mostly inhibitors. 330,000 compounds, 0.46% hits. AID 720580; calls by dose curve; tested in A549 cells; further: potency means the concentration at half of the fitted maximal effect; nearly all actives have a fitted effect of over 30% in size
# HCV inhibitor – HCV inhibition; AID 651820; Huh7.5.1 HCVcc-Cre infection, luciferase reporter, 44 h; Potency, µM (top dose mostly 41.8 µM), without a hit: top-dose activity change, negative = inhibition, usual class: inhibitors; 340,000 compounds, 3.4% hits; active means well fitted inhibition curve with a large enough effect; inconclusive means small, poorly fitted or top-dose-only effect, or another doubt; inactive means no such curve, though single readings can be large or run the other way; further: potency means the concentration at half of the fitted maximal effect
#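 HCVcc-Cre virus at an moi near 0.5 was added right after compound to cells cultured 4 h from seeding (1,000 cells/well). Luciferase activity was determined 44 h later, 15 min after substrate addition at RT.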
# MARV entry inh – blocks Marburg virus binding to or entry into cells | Marburg virus pseudotyped entry inhibition, cell reporter | Potency, µM (highest dose often 37.8 µM), without a hit: top-dose activity change, negative = inhibition, hits mostly inhibitors | 300,000 compounds, 1.8% hits; calls by dose curve; tested in HEK293 cells; further: potency means the concentration at half of the fitted maximal effect
# Lassa entry inh – blocks Lassa virus binding to or entry into cells. Lassa virus pseudotype entry inhibition, cell reporter. Potency, µM (series often up to 37.9 µM), inactives show top-dose activity change, negative = inhibition, actives largely listed as inhibitors. 300,000 compounds, 1.2% hits. AID 540256; calls by dose curve; tested in HEK293 cells; further: potency means the concentration at half of the fitted maximal effect; nearly all actives have a fitted effect of over 50% in size
# An asterisk follows results filed as active; i = inactive; ? = inconclusive; . = not tested or not shown; ! = not active in a repeat; [ ] = dose if it differs, or a comment. This is a sample that favours compounds with a hit; in the whole collection about 7.8% have one here. On the % scale 0 is the no-effect control and ±100 the full control effect.
SMILES,VACV mCherry inh,HCMV inh,Vaccinia Venus,HCV inhibitor,MARV entry inh,Lassa entry inh
CCOC(=O)N1CCC(NC(=O)c2ccc3c(c2)sc2nc(-c4ccccc4)cn23)CC1,?,.,?,?,11µM*,?
CCN(C(=O)CCc1nc(-c2ccc(C)cc2)no1)c1cc(C)ccc1C,-14%,-11,-10%,.,-14%[46.1 µM],1%[46.1 µM]
Cc1ccc(CNC(=O)c2ccccc2NC(=O)c2nsc3ccccc23)cc1,?,-88*,?,.,.,?
CC(=O)Nc1ccccc1-c1nc2ccccc2n(C(C)C(=O)Nc2cccc(C)c2C)c1=O (stereo not drawn),i,9,-10%,.,-1%[46.1 µM],1%[46.1 µM]
Cc1ccc(C)c(N(C)C(=O)c2cc3c(=O)[nH]c4ccc(C)cc4c3s2)c1,.,?,.,8.9µM*,-1%,.
Cc1ccc(NCC(=O)N/N=C/c2cccc(Oc3ccccc3)c2)cc1,?,?,?,?,4%,2.3µM*
COc1cccc(CNc2ncnc3sc(C(=O)N4CC5CCC4C5)c(C)c23)c1OC (stereo not drawn),-22%,.,-15%,.,.,.
O=C(Nc1ccc(F)c(Cl)c1)C1CCN(S(=O)(=O)c2ccc3[nH]c(=O)ccc3c2)CC1,0%,0,3%,.,.,?
O=C(c1cc(-c2ccc(Br)cc2)nc2ccccc12)N1CCN(c2ccccc2O)CC1,14µM*,-16,?,?,?,?
CCSc1nnc2c(n1)OC(c1ccc(OC)cc1OC)N(C(C)=O)c1ccccc1-2 (stereo not drawn),-7%,-63*,9%,.,-7%[46.1 µM],-27%[46.1 µM]
Cc1nc(CN(C)C(=O)c2cc(COc3ccc4ncccc4c3)on2)cs1,-9%,-65*,-18%,?,?,?
Nc1cc(=O)[nH]c(=O)n1Cc1ccccc1,i,3,-10%,12%,1%,0%
CCN(CC)C(=O)C1CCCN(c2ncnc3c2cnn3-c2cccc(C)c2)C1 (stereo not drawn),-14%[1.46 µM],-37,-26%,?,?,-9%
O=C(Nc1ccc(C(F)(F)F)cc1)c1cccn(Cc2ccc3c(c2)OC(F)(F)O3)c1=O,.,-98*,.,10µM*,?,-12%
COc1ccc(C)cc1Nc1n[n+](-c2ccccc2)c(-c2c(OC)ccc3ccccc23)s1,14µM*,-101*,?,32µM*,.,.
Cc1cccc(C)c1NC(=O)CCSc1nc(-c2ccc3c(c2)OCO3)cc(C(F)(F)F)n1,-12%,-24,-20%,.,-6%[46.1 µM],5%[46.1 µM]
COc1ccc(-c2cc(NC=O)c3ncc(-c4ccc(C(C)=O)cc4)n3c2)cc1OC,?,44,?,.,.,.
O=C(COc1ccc(S(=O)(=O)N2CCOCC2)cc1)NCCCn1ccnc1,-17%,?,-4%,10%,3%[46.1 µM],?
CCCCn1cnc2c(SCc3ccc([N+](=O)[O-])cc3)nc(N)nc21,4µM*,-21,?,?,-9%,-24%
CCc1ccc(-n2c(SCC(=O)c3ccc4c(c3)NC(=O)CO4)nc3ccccc3c2=O)cc1,-2%,-28,-8%,?,-5%[46.1 µM],?
COC(=O)c1ccc(NC(=O)c2cn(-c3ccccc3)nc2-c2ccncc2)cc1,.,-98*,-25%,?,13µM*,-15%
O=C(Nc1cc2c(cc1C(=O)c1ccc(Br)cc1)OCCO2)c1ccc(Cl)cc1,?,-40,?,.,.,-13%[46.1 µM]
Cc1cc(C)nc(N(C#N)CC(=O)N(c2ccccc2)C(C)C)n1,.,9,-20%,-2%,13%,2%
Cc1ccc(Oc2ccc(OCC(=O)NC(CC(C)C)C(=O)O)cc2)cc1 (stereo not drawn),-3%,-65*,-1%,13%,?,0%
O=C(NCCc1ccc(Cl)cc1)C1CCC(CNc2nc(=S)[nH]c3ccccc23)CC1 (stereo not drawn),-4%,-82*,-2%,11µM*,?,-15%
SMILES,VACV mCherry inh,HCMV inh,Vaccinia Venus,HCV inhibitor,MARV entry inh,Lassa entry inh
COc1cccc(CNC(=O)Cc2c(C(=O)O)c(C)cn2C)c1,-12%,19,-5%,.,.,17%[46.1 µM]
COc1ccc(NC(=O)c2ccc([N+](=O)[O-])s2)c([N+](=O)[O-])c1,.,-85*,.,-8%,.,.
CSc1ccc(/C=C/c2nc3ccccc3n2S(=O)(=O)c2cccc(Cl)c2)cc1,?,-65*,-30%,.,-18%[46.1 µM],?
COc1ccc(S(=O)(=O)N(CC(=O)NCc2ccco2)c2ccccc2OC)cc1,i,-65*,12%,-19%,0%[46.1 µM],0%[46.1 µM]
O=c1n(Cc2ccccc2)nc2n1-c1cc(Cl)ccc1OC2,-3%,18,-12%,.,1%[46.1 µM],-1%[46.1 µM]
COc1cccc(-c2nc(NC(C)C)c3ccccc3n2)c1O,.,-15,.,?,-29%,-10%
CCOC(=O)c1c(CSc2ccc(CC)cc2)oc2ccc(O)c(CN(C)C)c12,-24%,-82*,?,4µM*,4.5µM*,?
C/C(=N\Nc1nc(C)cc(C)n1)c1ccc(N2CCOCC2)cc1,.,-69*,.,-20%,.,.
COc1cccc([C@H]2Oc3ccc(OC)cc3/C(=N\OC[C@@H](C)[C@H](OCc3ccccc3)C(C)C)[C@@H]2O)c1,.,.,.,.,10%[14.2 µM],.
CCN1CCN(c2ccc(S(=O)(=O)N3CCCCC3)cc2NC(=O)c2ccc(F)cc2)CC1,-24%,4,-14%,-17%,?,11%
COCCCn1c(SCc2ccccc2F)nc2c(sc3ccccc32)c1=O,-4%,-37,-6%,.,.,?
CC(=O)C1=C(c2cccc([N+](=O)[O-])c2)N(C(C)=O)n2c(C)nnc2S1,.,-93*,.,?,?,?
CCOc1ccc(N(CC)S(=O)(=O)N2CCCC(C(=O)Nc3ccc(OC)c(Cl)c3)C2)cc1 (stereo not drawn),-18%,-13,-23%,.,.,?
COc1ccc(NC(=O)CC2C(=O)N(c3ccc(C)cc3)C(=O)N2Cc2ccc(C)cc2)cc1 (stereo not drawn),-8%,2,-3%,.,-7%[46.1 µM],-2%[46.1 µM]
CCN(Cc1ccc(NC(C)=O)cc1)CC1CCCN(CCc2cccc(F)c2)C1 (stereo not drawn),.,4,.,?,.,.
COc1ccc(Oc2c(-c3ccc(O)cc3O)n[nH]c2C)cc1,-26%,20,-18%,-16%,21%[46.1 µM],?
c1ccc(Nc2ccccn2)cc1,.,-16,.,-12%,1%,5%
COc1ccc(N/C(N)=N/c2nc(C)cc(C)n2)cc1,-3%,-33,-27%,.,.,.
Cc1cccc(Cl)c1NC(=O)N1CCCN(c2nc3ccc(Cl)cc3s2)CC1,.,-35,.,7.1µM*,.,.
